Laboratory results as given in the supplement of paper PMC8975748.
Where a name gives a salt, the structure may show the parent alone. ± gives the standard deviation of the averaged measurements.

How the values were obtained:
[1] = test system: Saccharomyces cerevisiae BY4741 SeMeCo community; test: z-score of prototroph abundance vs DMSO median; higher = larger share of this subpopulation than in DMSO controls; settings: 10 µM; 24 h; SM minimal medium; subpopulation (auxotrophy): Prototroph
Procedure, shortened: (§1)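 Cells of a Saccharomyces cerevisiae BY4741 community, carrying four plasmids that each restored one auxotrophy and encoded a distinct fluorescent protein, were pre-grown overnight to OD600 1.0 and diluted to 0.3. A 70 µl volume was added to 384-well plates acoustically predosed with library drugs (10 µM final) and grown 24 h in minimal SM medium. After paraformaldehyde fixation, automated confocal microscopy was used, with single-auxotroph fluorescent strains for thresholds and autofluorescence correction. The abundance of each subpopulation was scored as a z-score against the vehicle-well median.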

[2] = test system: Saccharomyces cerevisiae BY4741 SeMeCo community; test: z-score of subpopulation abundance vs DMSO median, subpopulation auxotrophic for L; higher = larger share of this subpopulation than in DMSO controls; settings: 10 µM; 24 h; SM minimal medium; subpopulation (auxotrophy): L
Procedure, shortened: as §1

[3] = test system: Saccharomyces cerevisiae BY4741 SeMeCo community; test: z-score of subpopulation abundance vs DMSO median, subpopulation auxotrophic for U; higher = larger share of this subpopulation than in DMSO controls; settings: 10 µM; 24 h; SM minimal medium; subpopulation (auxotrophy): U
Procedure, shortened: as §1

[4] = test system: Saccharomyces cerevisiae BY4741 SeMeCo community; test: z-score of subpopulation abundance vs DMSO median, subpopulation auxotrophic for H; higher = larger share of this subpopulation than in DMSO controls; settings: 10 µM; 24 h; SM minimal medium; subpopulation (auxotrophy): H
Procedure, shortened: as §1

[5] = test system: Saccharomyces cerevisiae BY4741 SeMeCo community; test: z-score of subpopulation abundance vs DMSO median, subpopulation auxotrophic for LU; higher = larger share of this subpopulation than in DMSO controls; settings: 10 µM; 24 h; SM minimal medium; subpopulation (auxotrophy): LU
Procedure, shortened: as §1

[6] = test system: Saccharomyces cerevisiae BY4741 SeMeCo community; test: z-score of subpopulation abundance vs DMSO median, subpopulation auxotrophic for LM; higher = larger share of this subpopulation than in DMSO controls; settings: 10 µM; 24 h; SM minimal medium; subpopulation (auxotrophy): LM
Procedure, shortened: as §1

[7] = test system: Saccharomyces cerevisiae BY4741 SeMeCo community; test: z-score of subpopulation abundance vs DMSO median, subpopulation auxotrophic for HM; higher = larger share of this subpopulation than in DMSO controls; settings: 10 µM; 24 h; SM minimal medium; subpopulation (auxotrophy): HM
Procedure, shortened: as §1

[8] = test system: Saccharomyces cerevisiae BY4741 SeMeCo community; test: z-score of subpopulation abundance vs DMSO median, subpopulation auxotrophic for HU; higher = larger share of this subpopulation than in DMSO controls; settings: 10 µM; 24 h; SM minimal medium; subpopulation (auxotrophy): HU
Procedure, shortened: as §1

[9] = test system: Saccharomyces cerevisiae BY4741 SeMeCo community; test: z-score of subpopulation abundance vs DMSO median, subpopulation auxotrophic for HLM; higher = larger share of this subpopulation than in DMSO controls; settings: 10 µM; 24 h; SM minimal medium; subpopulation (auxotrophy): HLM
Procedure, shortened: as §1

[10] = test system: Saccharomyces cerevisiae BY4741 SeMeCo community; test: z-score of subpopulation abundance vs DMSO median, subpopulation auxotrophic for HUM; higher = larger share of this subpopulation than in DMSO controls; settings: 10 µM; 24 h; SM minimal medium; subpopulation (auxotrophy): HUM
Procedure, shortened: as §1

[11] = test system: Saccharomyces cerevisiae BY4741 SeMeCo community; test: z-score of subpopulation abundance vs DMSO median, subpopulation auxotrophic for LUM; higher = larger share of this subpopulation than in DMSO controls; settings: 10 µM; 24 h; SM minimal medium; subpopulation (auxotrophy): LUM
Procedure, shortened: as §1

[12] = test system: Saccharomyces cerevisiae BY4741 SeMeCo community; test: mean cell size (pixel area) (pixels); higher = larger cells; settings: 10 µM; 24 h; SM minimal medium
Procedure, shortened: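 A four-plasmid fluorescent Saccharomyces cerevisiae BY4741 community was tested; each plasmid complements one auxotrophy and carries a fluorescent marker. An overnight preculture at OD600 = 1.0 was diluted to OD600 = 0.3, and 70 µl was added to 384-well plates acoustically predosed with drug (final 10 µM) in SM medium for 24 h. Cells were fixed with paraformaldehyde and imaged by automated confocal microscopy, with analysis in Harmony. Mean cell pixel area per well is averaged over 3 replicates. Same SeMeCo high-content imaging drug screen: Selleck FDA-approved drugs at 10 µM, 24 h in SM medium, 384-well plates, 3 replicates.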

[13] = test system: Saccharomyces cerevisiae BY4741 SeMeCo community; test: z-score of subpopulation abundance vs DMSO median, subpopulation auxotrophic for UM; higher = larger share of this subpopulation than in DMSO controls; settings: 10 µM; 24 h; SM minimal medium; subpopulation (auxotrophy): UM
Procedure, shortened: as §1

[14] = test system: Saccharomyces cerevisiae BY4741 SeMeCo community; test: z-score of subpopulation abundance vs DMSO median, subpopulation auxotrophic for HL; higher = larger share of this subpopulation than in DMSO controls; settings: 10 µM; 24 h; SM minimal medium; subpopulation (auxotrophy): HL
Procedure, shortened: as §1

[15] = test system: Saccharomyces cerevisiae BY4741 SeMeCo community; test: z-score of subpopulation abundance vs DMSO median, subpopulation auxotrophic for HLUM; higher = larger share of this subpopulation than in DMSO controls; settings: 10 µM; 24 h; SM minimal medium; subpopulation (auxotrophy): HLUM
Procedure, shortened: as §1

Row | Compound | z-score of prototroph abundance [1] | z-score of subpopulation abundance [2] | z-score of subpopulation abundance [3] | z-score of subpopulation abundance [4] | z-score of subpopulation abundance [5] | z-score of subpopulation abundance [6] | z-score of subpopulation abundance [7] | z-score of subpopulation abundance [8] | z-score of subpopulation abundance [9] | z-score of subpopulation abundance [10] | z-score of subpopulation abundance [11] | mean cell size [12] | z-score of subpopulation abundance [13] | z-score of subpopulation abundance [14] | z-score of subpopulation abundance [15]
1 | Nc1ccc(S(N)(=O)=O)cc1 [Sulfanilamide] | 0.43 | -1.4 | 0.22 | -0.45 | -0.14 | -1.02 | -0.8 | -1.15 | -0.21 | 0.6 | -0.2 | – | – | – | –
2 | CCCCCCCCCC(=O)N[C@H]1[C@H](Oc2c3cc4cc2Oc2ccc(cc2Cl)[C@@H](O[C@@H]2O[C@H](CO)[C@@H](O)[C@H](O)[C@H]2NC(C)=O)[C@@H]2NC(=O)[C@H](NC(=O)[C@@H]4NC(=O)[C@H]4NC(=O)[C@@H](Cc5ccc(c(Cl)c5)O3)NC(=O)[C@H](N)c3ccc(O)c(c3)Oc3cc(O)cc4c3)c3ccc(O)c(c3)-c3c(OC4O[C@H](CO)[C@@H](O)[C@H](O)[C@@H]4O)cc(O)cc3[C@@H](C(=O)O)NC2=O)O[C@H](CO)[C@@H](O)[C@@H]1O (some centres undefined) [Teicoplanin] | – | – | – | – | – | – | – | – | – | – | – | 11.8 ± 0.16 | – | – | –
3 | CCCCN(CCCC)CC(O)c1cc(Cl)cc2c1-c1ccc(Cl)cc1/C2=C/c1ccc(Cl)cc1 (centres undefined) [Lumefantrine] | -1 | -0.76 | 1.6 | 0.2 | 0.38 | -0.24 | 0.53 | 0.43 | -0.39 | 1.37 | 0.62 | – | 2.56 | -0.58 | -0.39
4 | O=C1C(N(CO)C(=O)NCO)N(CO)C(=O)N1CO (centres undefined) [Diazolidinyl urea] | 1.06 | 0.77 | -0.26 | -0.72 | 0.3 | -0.49 | -1.17 | -0.75 | – | -0.76 | -0.16 | – | -0.82 | -0.07 | –
5 | C[n+]1ccccc1C=NO [Pralidoxime Iodide] | -0.53 | – | 0.58 | -0.39 | 0.19 | 0.72 | 0.77 | -0.21 | – | 0.13 | 0.18 | 12.27 ± 0.1 | 0.29 | 0.06 | 0.03
6 | Clc1ccc(CCC(Cn2ccnc2)Sc2c(Cl)cccc2Cl)cc1 (centres undefined) [Butoconazole nitrate] | -7.6 | -1.91 | 1.85 | – | 1.13 | -0.84 | 1.46 | 13.3 | 20.2 | 5.03 | – | – | 0.67 | – | 20.4
7 | CN(C)[C@@H]1C(O)=C(C(N)=O)C(=O)[C@@]2(O)C(O)=C3C(=O)c4c(O)ccc(Cl)c4[C@@H](O)[C@H]3C[C@@H]12 [Demeclocycline HCl] | – | – | – | – | – | – | – | – | – | – | – | 12.5 ± 0.32 | – | – | –
8 | NC[C@H]1O[C@H](O[C@H]2[C@H](O)[C@@H](O[C@H]3O[C@H](CO)[C@@H](O)[C@H](N)[C@H]3O)[C@H](N)C[C@@H]2N)[C@H](N)C[C@@H]1O [Tobramycin] | 0.02 | -0.45 | 0.79 | -1.81 | -0.02 | – | -0.2 | 0 | – | 0.03 | -0.69 | 11.72 ± 0.043 | 0.54 | -0.46 | -1.08
9 | C[C@H]1c2cccc(O)c2C(=O)C2=C(O)[C@]3(O)C(=O)C(C(N)=O)=C(O)[C@@H](N(C)C)[C@@H]3[C@@H](O)[C@@H]21 [Doxycycline monohydrate] | – | – | – | – | – | – | – | – | – | – | – | 12.2 ± 0.19 | – | – | –
10 | CCCN[C@H]1CCc2nc(N)sc2C1 [Pramipexole 2HCl Monohydrate] | – | -0.36 | -0.54 | -0.51 | -0.67 | -1.2 | – | -0.19 | -0.59 | -0.88 | -0.47 | – | -0.95 | -0.02 | –
11 | O=c1[nH]cnc2c1ncn2[C@H]1CC[C@@H](CO)O1 [Didanosine] | – | – | – | – | – | – | – | – | – | – | – | 12.4 ± 0.19 | – | – | –
